What was measured:
[1] = system: CLZ3 (HCA2 human fibroblast dual HR-NHEJ reporter); test: NHEJ repair efficiency (GFP+ cells) relative to control (log10 fold); higher = more non-homologous end joining; conditions: 5 µM; doxycycline 0.5 ug/mL
[2] = system: CLZ3 (HCA2 human fibroblast dual HR-NHEJ reporter); test: HR repair efficiency (tdTomato+ cells) relative to control (log10 fold); higher = more homologous recombination; conditions: 5 µM; doxycycline 0.5 ug/mL
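For HR repair efficiency (tdTomato+ cells) relative to control in this document: compound given one day before doxycycline, which switches on I-SceI endonuclease expression to create double-strand breaks within the integrated reporter.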
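For NHEJ repair efficiency (GFP+ cells) relative to control in this document: compound given one day ahead of doxycycline, which switches on I-SceI endonuclease to cut the chromosomally integrated reporter and create DSBs.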

| Compound | NHEJ repair efficiency (log10) [1] | HR repair efficiency (log10) [2] |
| --- | --- | --- |
| C=C1CCC[C@]2(C)C[C@@H]3OC(=O)C(C)=C3C[C@@H]12 [Atractylenolide Ii] | -0.0767 | 0.118 |
| CC(C)(O)CCc1c(O)cc(O)c2c(=O)c(O)c(-c3ccc(O)cc3)oc12 [Noricaritin] | -0.112 | -0.128 |
| COc1c2c(cc3oc(CO)cc(=O)c13)O[C@H](C(C)(C)O)C2 [Cimifugin] | 0.0139 | -0.0036 |
| O=Cc1ccc(O)cc1 [4-Hydroxybenzaldehyde] | 0.0829 | 0.0974 |
| O=C(/C=C/c1ccc(O[C@@H]2O[C@H](CO)[C@@H](O)[C@H](O)[C@H]2O)cc1)c1ccc(O)cc1O [Isoliquiritin] | -0.0606 | -0.0597 |
| C[C@@H]1O[C@@H](O[C@@H]2[C@@H](O)[C@H](OCCc3ccc(O)c(O)c3)O[C@H](COC(=O)/C=C/c3ccc(O)c(O)c3)[C@H]2O)[C@H](O)[C@H](O)[C@H]1O [Isoacteoside] | -0.112 | 0.017 |
| COc1ccc(C(=O)O)cc1 [Anisic Acid] | 0.0832 | 0.118 |
| C=C1CCC[C@]2(C)C[C@]3(O)OC(=O)C(C)=C3C[C@@H]12 [Atractylenolide Iii] | 0.00444 | 0.0542 |
| O=C(/C=C/c1ccc(O)c(O)c1)O[C@H](Cc1ccc(O)c(O)c1)C(=O)O [Rosmarinicacid] | -0.275 | -0.328 |
| OCC1=C[C@@H](O)[C@@H]2C=CO[C@@H](O[C@@H]3O[C@H](CO)[C@@H](O)[C@H](O)[C@H]3O)[C@H]12 [Aucubin] | 0.0297 | 0.121 |
| C[C@@H]1O[C@@H](OC[C@H]2O[C@@H](Oc3cc(O)c4c(=O)cc(-c5ccc(O)cc5)oc4c3)[C@H](O[C@@H]3O[C@@H](C)[C@H](O)[C@@H](O)[C@H]3O)[C@@H](O)[C@@H]2O)[C@H](O)[C@H](O)[C@H]1O [Ligustroflavone] | 0.105 | 0.0603 |
